For some assays here: Entries with a potency or affinity are not part of this list.
Tests used:
Design in all cases: scale not given: direction of the effect not stated beside the values
[1] = target: Protein translocase subunit SecA (Escherichia coli (strain K12)) (UniProt P10408); experiment: Assay to Identify E. coli SecA ATPase Inhibitors; type: functional; conditions: 30 µM
[2] = target: T1, Ubiquitin-activating enzyme e1, putative (Leishmania donovani (strain BPK282A1)) (UniProt E9BSI1); experiment: Leishmania donovani Ubiquitin Activating Enzyme (LdE1); type: functional; conditions: 30 µM
T1 sequence (whole entry): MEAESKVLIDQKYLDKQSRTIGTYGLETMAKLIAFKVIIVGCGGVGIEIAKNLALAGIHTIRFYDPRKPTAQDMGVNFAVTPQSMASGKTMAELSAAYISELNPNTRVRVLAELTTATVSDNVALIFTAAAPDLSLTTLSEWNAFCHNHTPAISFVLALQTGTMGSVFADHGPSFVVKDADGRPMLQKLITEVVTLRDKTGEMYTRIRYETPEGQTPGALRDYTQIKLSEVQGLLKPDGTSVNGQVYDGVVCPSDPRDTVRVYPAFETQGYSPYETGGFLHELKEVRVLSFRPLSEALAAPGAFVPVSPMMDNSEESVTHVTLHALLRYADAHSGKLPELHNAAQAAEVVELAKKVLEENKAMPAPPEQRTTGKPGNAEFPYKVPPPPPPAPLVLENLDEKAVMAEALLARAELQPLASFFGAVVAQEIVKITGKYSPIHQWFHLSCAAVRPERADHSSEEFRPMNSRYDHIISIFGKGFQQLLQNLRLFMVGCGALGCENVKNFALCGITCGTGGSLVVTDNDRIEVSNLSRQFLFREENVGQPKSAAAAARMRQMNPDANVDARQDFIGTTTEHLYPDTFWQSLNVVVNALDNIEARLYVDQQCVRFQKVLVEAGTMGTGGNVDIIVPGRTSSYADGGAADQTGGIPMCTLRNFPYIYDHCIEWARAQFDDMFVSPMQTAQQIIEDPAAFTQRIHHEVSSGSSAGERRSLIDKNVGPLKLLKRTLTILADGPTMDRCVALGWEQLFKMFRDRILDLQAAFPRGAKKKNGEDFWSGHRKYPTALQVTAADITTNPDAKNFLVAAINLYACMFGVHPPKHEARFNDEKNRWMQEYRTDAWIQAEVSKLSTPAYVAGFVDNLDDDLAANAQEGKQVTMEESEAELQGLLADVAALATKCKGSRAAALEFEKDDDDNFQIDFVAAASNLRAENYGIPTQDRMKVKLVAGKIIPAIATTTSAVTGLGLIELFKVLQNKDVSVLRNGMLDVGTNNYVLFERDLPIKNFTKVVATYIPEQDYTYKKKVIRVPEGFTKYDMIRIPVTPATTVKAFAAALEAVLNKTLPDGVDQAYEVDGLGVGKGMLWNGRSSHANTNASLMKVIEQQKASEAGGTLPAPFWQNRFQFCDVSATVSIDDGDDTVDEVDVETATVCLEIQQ

[3] = target: AMP-activated protein kinase, AMPK (Homo sapiens) (UniProt P54646+O43741+P54619+Q9UGJ0+Q9Y478+Q13131+Q9UGI9); experiment: AMP-dependent Kinase enzyme assay. An in vitro enzyme assay that detects ADP turnover that is directly proportional to AMPK activity. This uses naive AMPK that is activated during the assay with MK-8722; type: functional; conditions: 30 µM
[4] = target: Sialic acid-binding Ig-like lectin 9 (Homo sapiens) (UniProt Q9Y336); experiment: Hs-Siglec9 ALPHAscreen SOP 20170721; conditions: 10 µM
Chain of Sialic acid-binding Ig-like lectin 9 (Homo sapiens) (Q9Y336 whole entry): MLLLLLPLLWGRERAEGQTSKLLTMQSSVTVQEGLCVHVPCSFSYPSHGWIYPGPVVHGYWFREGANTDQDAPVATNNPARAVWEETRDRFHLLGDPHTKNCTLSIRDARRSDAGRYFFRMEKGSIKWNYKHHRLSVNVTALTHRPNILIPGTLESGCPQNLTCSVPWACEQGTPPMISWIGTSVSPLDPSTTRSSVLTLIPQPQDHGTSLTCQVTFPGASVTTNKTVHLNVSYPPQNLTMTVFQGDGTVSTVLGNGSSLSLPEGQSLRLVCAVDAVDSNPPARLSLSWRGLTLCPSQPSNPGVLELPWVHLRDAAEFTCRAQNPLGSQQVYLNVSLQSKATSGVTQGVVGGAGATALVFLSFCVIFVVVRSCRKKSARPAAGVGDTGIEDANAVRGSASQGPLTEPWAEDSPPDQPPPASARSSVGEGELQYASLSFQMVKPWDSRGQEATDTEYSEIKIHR

Trypanosoma cruzi = experiment: Trypanosoma cruzi phosphomannomutase and mannose-1-phosphate guanylyltransferase assay; type: functional; conditions: 10 µM
[5] = target: T2, Arginase-2, mitochondrial (Homo sapiens) (UniProt P78540); experiment: in vitro enzyme assay to detect the production of urea directly proportional to the activity of Arginase II; type: functional; conditions: 33.3 µM; further: in the data most compounds retested in dose-response had high values
T2 sequence (whole entry): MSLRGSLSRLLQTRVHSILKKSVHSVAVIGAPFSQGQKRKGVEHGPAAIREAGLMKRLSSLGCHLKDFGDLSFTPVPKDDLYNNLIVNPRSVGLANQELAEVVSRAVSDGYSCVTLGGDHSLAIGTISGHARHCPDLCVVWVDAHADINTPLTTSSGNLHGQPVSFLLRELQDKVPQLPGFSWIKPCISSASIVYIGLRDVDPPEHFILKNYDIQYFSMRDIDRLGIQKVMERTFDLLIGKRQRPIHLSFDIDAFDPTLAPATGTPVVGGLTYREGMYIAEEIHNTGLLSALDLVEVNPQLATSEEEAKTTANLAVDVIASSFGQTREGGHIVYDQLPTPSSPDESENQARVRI

[6] = target: T3, Proteasome subunit beta (Trypanosoma cruzi) (UniProt O96673); experiment: Trypanosoma cruzi proteasome chymotrypsin-like activity (TcProtChymo) assay.; further: in the data most compounds retested in dose-response had high values; type: functional; conditions: 9.37 µM
T3 sequence (whole entry): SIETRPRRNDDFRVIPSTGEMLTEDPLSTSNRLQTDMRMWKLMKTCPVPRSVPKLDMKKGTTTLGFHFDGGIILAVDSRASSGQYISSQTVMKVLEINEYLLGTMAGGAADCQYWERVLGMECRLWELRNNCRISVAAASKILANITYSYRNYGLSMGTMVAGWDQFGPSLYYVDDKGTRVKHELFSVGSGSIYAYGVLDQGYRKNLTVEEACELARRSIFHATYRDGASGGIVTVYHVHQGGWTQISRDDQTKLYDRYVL

Homo sapiens = species: Homo sapiens; experiment: To identify inhibition of the IFN signalling (Jak-Stat) pathway via expression of an eGFP reporter gene under the control of an IFN-stimulated response element (ISRE) containing MxA promoter.; type: functional; conditions: 30 µM
[7] = target: T4, Tyrosyl-tRNA synthetase, putative (Trypanosoma cruzi (strain CL Brener)) (UniProt Q4DSP6); experiment: Trypanosoma cruzi tyrosyl tRNA synthetase (TcYRS) _High Tyrosine SOP; type: functional; conditions: 30 µM; further: in the data most compounds retested in dose-response had high values
T4 sequence (whole entry): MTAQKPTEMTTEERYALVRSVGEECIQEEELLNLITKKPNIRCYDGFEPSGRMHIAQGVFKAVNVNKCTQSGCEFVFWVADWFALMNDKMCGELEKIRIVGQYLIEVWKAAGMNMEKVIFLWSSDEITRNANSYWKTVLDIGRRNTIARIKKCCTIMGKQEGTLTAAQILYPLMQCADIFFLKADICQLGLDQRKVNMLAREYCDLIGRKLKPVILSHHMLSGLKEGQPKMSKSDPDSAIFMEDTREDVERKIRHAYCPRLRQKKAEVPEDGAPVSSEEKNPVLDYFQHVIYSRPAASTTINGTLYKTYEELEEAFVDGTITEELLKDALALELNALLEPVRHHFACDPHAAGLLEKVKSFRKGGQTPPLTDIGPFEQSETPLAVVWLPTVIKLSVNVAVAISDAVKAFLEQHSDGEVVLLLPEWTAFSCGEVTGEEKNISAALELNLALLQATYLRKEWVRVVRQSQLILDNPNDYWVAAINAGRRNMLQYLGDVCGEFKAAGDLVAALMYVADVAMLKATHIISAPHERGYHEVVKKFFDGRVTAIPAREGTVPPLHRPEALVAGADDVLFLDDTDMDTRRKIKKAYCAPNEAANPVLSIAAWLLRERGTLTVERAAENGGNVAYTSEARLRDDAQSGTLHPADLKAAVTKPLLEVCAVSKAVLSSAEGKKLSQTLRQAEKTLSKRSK

[8] = target: T4, Tyrosyl-tRNA synthetase, putative (Trypanosoma cruzi (strain CL Brener)); experiment: Trypanosoma cruzi tyrosyl tRNA synthetase (TcYRS) SOP; type: functional; conditions: 30 µM
[9] = target: Chromo domain-containing protein 1 (Saccharomyces cerevisiae (strain ATCC 204508 / S288c) (Baker's yeast)) (UniProt P32657); experiment: ScCHD-1 Enzyme Inhibition Assay; type: functional; conditions: 30 µM; further: in the data most compounds retested in dose-response had high values
Chain of Chromo domain-containing protein 1 (Saccharomyces cerevisiae (strain ATCC 204508 / S288c) (Baker's yeast)) (P32657 whole entry, the tested form may be a part): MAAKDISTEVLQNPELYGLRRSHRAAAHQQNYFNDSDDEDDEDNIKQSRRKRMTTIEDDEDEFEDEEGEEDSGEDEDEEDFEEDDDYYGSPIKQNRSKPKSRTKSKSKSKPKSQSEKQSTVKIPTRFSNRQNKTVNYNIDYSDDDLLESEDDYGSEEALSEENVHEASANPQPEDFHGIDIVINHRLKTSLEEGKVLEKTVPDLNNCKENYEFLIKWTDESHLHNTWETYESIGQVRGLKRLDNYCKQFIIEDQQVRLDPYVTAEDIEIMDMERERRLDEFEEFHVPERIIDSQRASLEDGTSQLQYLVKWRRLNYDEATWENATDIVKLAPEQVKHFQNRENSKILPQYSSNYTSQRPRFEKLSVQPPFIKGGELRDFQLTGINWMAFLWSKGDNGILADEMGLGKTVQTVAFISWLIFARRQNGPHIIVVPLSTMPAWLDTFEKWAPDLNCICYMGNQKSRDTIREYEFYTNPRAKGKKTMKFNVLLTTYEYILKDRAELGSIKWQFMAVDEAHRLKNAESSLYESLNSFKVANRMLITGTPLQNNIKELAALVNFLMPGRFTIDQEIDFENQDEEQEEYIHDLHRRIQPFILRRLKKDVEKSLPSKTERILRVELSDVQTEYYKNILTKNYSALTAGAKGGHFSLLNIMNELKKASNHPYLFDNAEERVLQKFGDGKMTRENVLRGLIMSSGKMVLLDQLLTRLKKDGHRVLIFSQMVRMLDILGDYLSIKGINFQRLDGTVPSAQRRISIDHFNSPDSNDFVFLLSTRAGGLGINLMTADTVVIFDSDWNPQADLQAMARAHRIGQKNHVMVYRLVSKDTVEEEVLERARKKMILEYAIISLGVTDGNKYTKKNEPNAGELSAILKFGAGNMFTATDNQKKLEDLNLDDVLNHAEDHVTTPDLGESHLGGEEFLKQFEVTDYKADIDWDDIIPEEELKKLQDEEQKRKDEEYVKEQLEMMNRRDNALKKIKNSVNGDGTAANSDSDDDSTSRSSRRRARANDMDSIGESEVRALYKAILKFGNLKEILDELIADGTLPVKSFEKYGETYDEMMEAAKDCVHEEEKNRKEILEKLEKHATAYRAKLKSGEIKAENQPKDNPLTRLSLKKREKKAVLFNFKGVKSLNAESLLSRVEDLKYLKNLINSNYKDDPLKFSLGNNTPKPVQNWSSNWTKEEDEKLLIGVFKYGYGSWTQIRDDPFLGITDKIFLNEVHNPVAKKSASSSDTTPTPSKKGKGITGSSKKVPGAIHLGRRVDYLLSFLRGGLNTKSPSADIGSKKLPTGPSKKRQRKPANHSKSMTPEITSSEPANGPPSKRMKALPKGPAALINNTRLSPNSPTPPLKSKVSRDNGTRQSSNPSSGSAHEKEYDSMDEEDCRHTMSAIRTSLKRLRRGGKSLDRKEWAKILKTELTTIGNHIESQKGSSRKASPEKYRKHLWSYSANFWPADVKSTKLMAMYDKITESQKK

Chain of Protein translocase subunit SecA (Escherichia coli (strain K12)) (P10408 whole entry): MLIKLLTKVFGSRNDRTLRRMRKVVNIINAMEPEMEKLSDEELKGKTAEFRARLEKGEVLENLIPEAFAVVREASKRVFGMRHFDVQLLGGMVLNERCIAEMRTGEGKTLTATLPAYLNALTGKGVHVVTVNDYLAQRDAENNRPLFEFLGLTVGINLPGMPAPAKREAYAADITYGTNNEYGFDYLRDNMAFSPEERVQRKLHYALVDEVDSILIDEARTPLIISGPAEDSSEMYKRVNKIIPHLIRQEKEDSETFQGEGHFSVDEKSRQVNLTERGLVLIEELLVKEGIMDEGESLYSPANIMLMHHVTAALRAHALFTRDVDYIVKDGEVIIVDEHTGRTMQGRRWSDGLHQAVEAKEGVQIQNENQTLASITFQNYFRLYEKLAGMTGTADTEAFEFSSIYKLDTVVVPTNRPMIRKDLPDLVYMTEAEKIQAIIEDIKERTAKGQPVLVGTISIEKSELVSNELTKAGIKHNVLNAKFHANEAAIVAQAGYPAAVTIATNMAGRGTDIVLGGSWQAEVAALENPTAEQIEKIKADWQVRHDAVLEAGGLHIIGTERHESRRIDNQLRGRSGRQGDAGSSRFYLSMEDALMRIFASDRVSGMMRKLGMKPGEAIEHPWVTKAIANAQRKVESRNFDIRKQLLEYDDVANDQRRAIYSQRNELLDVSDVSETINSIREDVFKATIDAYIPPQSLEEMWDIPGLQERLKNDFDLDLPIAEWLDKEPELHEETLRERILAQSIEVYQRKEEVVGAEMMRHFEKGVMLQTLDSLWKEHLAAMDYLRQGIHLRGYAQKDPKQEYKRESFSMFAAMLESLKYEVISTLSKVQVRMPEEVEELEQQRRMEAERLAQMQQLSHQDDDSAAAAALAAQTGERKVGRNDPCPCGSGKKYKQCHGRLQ

| SMILES | Percent Effect [1] [%] | Percent Effect [2] [%] | Percent Effect [3] [%] | Percent Effect [4] [%] | Percent Effect (Trypanosoma cruzi) [%] | Percent Effect [5] [%] | Percent Effect [6] [%] | Percent Effect (Homo sapiens) [%] | Percent Effect [7] [%] | Percent Effect [8] [%] | Percent Effect [9] [%] |
| --- | --- | --- | --- | --- | --- | --- | --- | --- | --- | --- | --- |
| COc1cc(C)nc(N2CCN(C(=O)CCn3cc(C)cn3)CC2)n1 | -1.32 | 10.1 | 1.67 | 2.37 | -6.52 | 4.94 | -6.47 | 11 | -6.4 | 11.4 | -2.89 |
| CN(C)CC1CSCCCN1C(=O)c1ccc(C(C)(C)C)cc1 (configuration not stated) | 2.6 | 2.6 | 2.24 | 1.48 | -5.23 | 7.1 | 1.39 | 1.95 | 6.35 | 16.7 | -4.54 |
| COc1ccc(-c2nnc(SC(C)C(=O)NC3CC3)[nH]2)c(OC)c1 (configuration not stated) | -8.04 | 15.8 | 1.94 | -2.88 | 2.63 | -2.37 | 13.3 | 71.7 | 6.38 | 18.2 | -7.11 |
| O=C(CC1CN(Cc2ccccc2)CCO1)NC1CCCC1 (configuration not stated) | -6.09 | 24.3 | -1.42 | 7.65 | 7.62 | 8.33 | 7.35 | 15.4 | 7.92 | 23.2 | -6.96 |
| COCC(=O)N1CC[C@@H]2CN(Cc3cccc(Cl)c3)S(=O)(=O)[C@@H]2CC1 | -3.3 | 10.7 | -2.58 | -5.34 | -6.18 | -55 | 9.74 | 5.42 | -3.12 | 12.5 | -5.91 |
| c1ccc(-c2noc(CN3CCC(c4ccn[nH]4)CC3)n2)cc1 | 1.64 | -8.11 | -9.82 | 9.87 | 3.09 | 26.2 | 21.9 | -10.4 | 4.76 | 14.6 | -1.3 |
| Clc1snnc1CN1CCCCC1Cn1cncn1 (configuration not stated) | -0.0251 | 17.7 | -10.2 | -9.75 | -2.17 | 2.66 | 13.2 | 5.04 | 12.3 | 24.1 | -4.67 |
| Fc1cccc(N2CCCC3(C2)CN(c2ncccn2)CCO3)c1 (configuration not stated) | -0.397 | 13 | 2.68 | -5.04 | -2.66 | 3.23 | 9.4 | 23.1 | 7.41 | 14.1 | -4.87 |
| Cc1cnn(CC2CN(Cc3nc(N)c4ccccc4n3)CCO2)c1 (configuration not stated) | -2.67 | 13 | -1.66 | -10 | -5.78 | -1.47 | 19.3 | 10.5 | 4.76 | 11.8 | -20.4 |
| CCO[C@@H]1CO[C@@]2(CCCN(Cc3scnc3C)C2)C1 | -2.88 | 0 | -3.01 | 9.05 | 7.14 | -5.19 | 9.85 | 3.99 | -4.17 | 3.7 | -0.793 |
| Cc1cnn(CCC(=O)N2CCCN(c3cccnn3)CC2)c1 | 1.07 | 3.8 | 1.28 | 0.558 | 1.74 | -0.645 | 13.2 | 12.8 | 2.08 | 5.06 | -16.1 |
| CC(C)N1CC(C(=O)NCCc2csc(-c3ccncc3)n2)CC1=O (configuration not stated) | -0.366 | 20.8 | 5.98 | -0.897 | 2.26 | -11 | 14.3 | 21 | 6.45 | 16.1 | -6.34 |
| Cc1nc(CN2CCCC(N(C)Cc3c(C)noc3C)C2)no1 (configuration not stated) | -2.99 | -15.6 | -0.475 | -1.55 | 9.7 | -0.21 | 16.6 | 6.79 | 1.91 | 9.41 | -22.6 |
| COc1cc(C)sc1C(=O)N1CC(c2cccnc2)C1 | -4.73 | 2.7 | 4.4 | -2.39 | -3.86 | -1.91 | 9.65 | -1.77 | 1.59 | 9.76 | -1.11 |
| COc1ccc(NC(C)C(=O)N2CCN(c3ncccn3)CC2)cn1 (configuration not stated) | -5.21 | 8.22 | -137 | -2.83 | 3.13 | 8.18 | 0.71 | -4.13 | 3.23 | 7.5 | -3.06 |
| Cn1cnc(S(=O)(=O)N2CCCC2)c1Cl | -1.75 | 4.17 | -5.49 | -0.277 | 1.46 | 13.2 | 15.4 | -29.7 | 3.16 | 10.3 | -2.89 |
| Cc1ccc(C2CCCCCN2Cc2cn(C)nc2C)cc1 (configuration not stated) | -2.53 | 5.2 | 1.3 | 6.91 | 4.83 | 1.94 | 5.92 | -15 | 8.47 | 19.2 | -11.2 |
| Cc1nnn2c1COCC(CNC(=O)c1ccc3[nH]ccc3c1)C2 (configuration not stated) | -2.29 | 13 | -0.0167 | 8.82 | 9.73 | -46.9 | 18.1 | 14.9 | 6.45 | 13.6 | -3.15 |
| COc1c(C2CCCN2C(=O)c2ccc(Cl)o2)c(C)nn1C (configuration not stated) | -5.93 | 13.5 | -4.28 | 21.4 | 2.93 | 4.17 | 10.6 | -2.68 | 5.94 | 18.3 | -0.337 |
| CCc1nc2n(n1)CC(NCc1ncc(-c3ccccc3)o1)CC2 (configuration not stated) | -1.59 | -2.63 | 0.215 | 5.65 | 1.21 | 1.8 | 4.65 | -5.2 | 3.45 | -23.5 | -5.56 |
| FC(F)(F)c1cc(N2CCc3ncnc(NC4CC4)c3CC2)ncn1 | -1.41 | 13.3 | 11.7 | -4.57 | -3.86 | -57.5 | 14.4 | 10.9 | 5.21 | -5 | -8.14 |
| CC(C)C(=O)NCCNc1nccc(-c2cc(C(=O)O)ccn2)n1 | -4.2 | 19.2 | -3.6 | 15 | 2.74 | 6.82 | 13.1 | 2.74 | 9.68 | 20 | -5.35 |

Source: ChEMBL document CHEMBL3988442, “University of Dundee, Small-Polar-MMV Screening Library” (2021)
